Only a selection was taken, and hits are over-represented in it overall.
Six1-Eya2 blk: inhibitors of human Six1/Eya2 interaction. Q15475+O00167. AlphaScreen GST-Six1/His-Eya2 binding, biochemical; hits give low values. activity change, % (concentration not given with the values). hit rate 0.56% among 360,000. AID 651725
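Homogeneous AlphaScreen proximity assay pairing GST-Six1 with His-tagged Eya2 (added as 5X mix: 250 nM and 500 nM) in 50 mM Tris pH 8.0, 300 mM NaCl, 1 mM TCEP. Glutathione donor and nickel acceptor beads; 1 h, 37 °C, dark.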
L3MBTL1 inh: blocks human L3MBTL1; Q9Y468; AlphaScreen L3MBTL1–H3K9me1 peptide binding; Potency, µM (titrated, usually from 57.1 µM), for the others: at the highest dose activity, negative = inhibition, hits mostly inhibitors; hit rate 0.66% among 230,000; AID 485360; active means well fitted inhibition curve with a large enough effect; inconclusive means small, poorly fitted or top-dose-only effect; inactive means no such curve, though single readings can be large or run the other way; further: potency means the concentration at half of the fitted maximal effect; nearly all actives have a fitted effect of over 60% in size
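Read-out is AlphaScreen signal from streptavidin donor and nickel chelate acceptor beads (10 ug/mL final each) bridging L3MBTL1 (50 nM) and biotinylated K9-monomethylated H3(1-15) peptide (75 nM), after 30 min compound exposure at room temperature.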
CtBP-E1A inh: inhibitors of CtBP/E1A interaction; AID 651724; AlphaScreen GST-E1A/His-CtBP binding, 1536-well; hits give low values; hit rate 0.49% among 340,000; activity change, % (no concentration beside the values)
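In 5 uL wells, 23 nL compound meets equimolar GST-E1A and His-CtBP (5X stock 125 nM each) for 2 h, 37 °C. Beads (5X, 50 ug/mL) then 1 h, 37 °C, dark.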
KDM4E inh: blocks human JMJD2E demethylase activity. B2RXH2. JMJD2E catalytic domain, FDH-coupled NADH fluorescence (FDH is formaldehyde dehydrogenase). Potency, µM (doses to about 57.1 µM), inactives show at the top dose activity change, negative = inhibition, usual class: inhibitors. hit rate 1.6% among 230,000; active means well fitted inhibition curve with a large enough effect, not every such curve was filed as active; inconclusive means small, poorly fitted or top-dose-only effect, or another doubt; inactive means no such curve, though single readings can be large or run the other way;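 further: potency means the concentration at half of the fitted maximal effect; 0% = wells with enzyme and -100% = buffer wells without enzyme; nearly all actives have a fitted effect of over 50% in size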
Target sequence (B2RXH2 1-337 limits assumed): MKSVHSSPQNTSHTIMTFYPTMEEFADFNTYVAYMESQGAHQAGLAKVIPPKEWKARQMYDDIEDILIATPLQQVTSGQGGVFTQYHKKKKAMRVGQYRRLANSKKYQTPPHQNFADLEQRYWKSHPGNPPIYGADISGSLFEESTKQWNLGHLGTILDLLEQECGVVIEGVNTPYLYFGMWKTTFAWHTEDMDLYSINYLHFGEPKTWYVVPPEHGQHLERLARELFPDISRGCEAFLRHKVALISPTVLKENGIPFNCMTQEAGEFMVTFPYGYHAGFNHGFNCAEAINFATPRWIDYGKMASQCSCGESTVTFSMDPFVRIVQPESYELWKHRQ
Starred values were filed as active, the others as inactive; u = inconclusive; x = not tested or not shown; ! = not active in a repeat; [ ] = remark or other dose. Unless noted, no stated cut-off is given here; in the data, active means activity change below about -65%; inconclusive means mostly about -30% to -63%; inactive means weaker than that. Unless noted, on the % scale 0 is the no-effect control and ±100 the full control effect.

SMILES	Six1-Eya2 blk	L3MBTL1 inh	CtBP-E1A inh	KDM4E inh
Nc1[nH]c(=O)nc(Nc2ccccc2)c1N=O	u	x	-66*	x
O=C1CC(c2ccc(O)cc2)Oc2cc(O)cc(O)c21 (stereo not drawn)	-2	-3%	4	-5%
COC(=O)/C(=C\c1ccc([N+](=O)[O-])cc1)NC(=O)c1ccccc1	-25	x	-91*	x
COc1cccc([C@@H]2Oc3ccc(Br)cc3C(=O)[C@H]2OC(=O)NCc2ccco2)c1	x	x	x	5%
COc1cccc(Nc2ccc(N3CCCCC3)cc2)c1OC	x	35µM*	x	x
CN(C)/C=C1/Sc2ccccc2C1=O	1	-2%	-2	u
Oc1ccc(NCc2ccc(OCc3ccccc3)cc2)cc1	-21	x	u	x
COc1ccc(N2CCC(CNC(=S)Nc3cc(C)cc(C)c3)C2)cc1 (stereo not drawn)	-66*	x	-70*	0%
Cc1ccc(NC(=O)CCC(=O)OCc2ccc(Br)cc2)cc1	3	11%	9	12%
C[C@@H](O)C#C[Si](C)(C)c1ccccc1	x	x	x	1%
CC1=CC(=C(C#N)C#N)C=C(C)N1Cc1ccccc1	-2	x	-8	-6%
CCN(CC)S(=O)(=O)c1cccc(N=NC2=C(O)CCCC2=O)c1	-23	-2%	3	-11%
O=C(Nc1ccn(CCCNCC2CCCCC2)c(=O)n1)OCc1ccccc1	2	x	-14	x
CCC(=Nc1ccccc1O)C1=C(O)CC(c2ccccc2)CC1=O (stereo not drawn)	-2	-8%	3	25µM*
COC(=O)N/N=C/c1ccc(OC(=O)/C=C/c2ccco2)cc1	u	-9%	-71*	-2%
CC(=O)NC(c1ccco1)c1cc(Cl)c2ccc(N3CCCCC3)nc2c1O (stereo not drawn)	x	-6%	x	x
CC(C)C[C@@H](CC(=O)N[C@H](CC(=O)N[C@@H]1CCNC[C@H]1C(=O)N[C@H](CC(=O)N[C@@H](CCC(=O)O)CC(=O)O)Cc1ccccc1)C(C)C)NC(=O)[C@@H]1CNCC[C@H]1N	x	x	x	4%
O=c1cc(-c2ccccc2O)oc2cc(O)ccc12	x	x	x	-2%
CSc1nnc(-c2cc3c(-c4ccccc4)nn(C)c3s2)n1C	-74*	-15%	-74*	u
COc1c2ccoc2cc2oc(C)cc(=O)c12	1	x	3	10%
CCC(=O)NC(c1ccc(C)cc1)c1ccc2cccnc2c1O (stereo not drawn)	-89*	u	-90*	x
CC(=O)NC(c1ccccc1)c1cc(Cl)c2cccnc2c1O (stereo not drawn)	-87*	-2%	-91*	x
Cc1c(C)c2cccnc2c2ncccc12	-92*	0.79µM*	-95*	x
Cc1ccccc1-c1oc(C)c(C)[n+]1[O-]	-2	x	-7	-1%
Cc1cc(C(=O)NNC(=S)Nc2ccccc2)nn1C	-19	-2%	x	8.9µM*
SMILES	Six1-Eya2 blk	L3MBTL1 inh	CtBP-E1A inh	KDM4E inh
Cc1ccccc1N=Nc1ccc(O)c2ncccc12	u	25µM*	-26	-25%
Cc1ccccc1NC(=S)N(CCN(C)C)C(C)c1ccccn1 (stereo not drawn)	-65*	x	-72*	-15%
CC(=O)NC(c1ccc(C)cc1)c1cc([N+](=O)[O-])c2cccnc2c1O (stereo not drawn)	-90*	5µM*	-93*	u
O=C1C=CC2=C3c4cc(O)c(O)cc4C[C@]3(O)COC2=C1	x	x	x	13µM*
Nc1n[nH]c(=S)n1/N=C1/C(=O)Nc2ccccc21	u	7%	x	7.1µM*
CC(C)n1ncc2c(C(=O)NCCc3ccc(F)cc3)cc(C3CC3)nc21	2	17%	9	x
O=c1cnnc(N/N=C/c2ccccn2)[nH]1	-92*	x	-97*	3.5µM*
O=[N+]([O-])c1ccc(O)c2cccnc12	-10	x	-6	-11%
COc1ccc(-c2nn3c(-c4ccco4)nnc3s2)cc1OC	-78*	-4%	-86*	-26%
COC(=O)[C@H](COC(C)(C)C)NC(=O)O[C@@H]1C(=O)c2ccc(OC)cc2O[C@H]1c1cccc(C(F)(F)F)c1	x	x	x	-9%
O=C(NCc1cccs1)C1CCCN(c2ncccn2)C1 (stereo not drawn)	4	3%	8	u
Cc1nnc(-c2ccccc2)c(=O)n1/N=C/c1c(O)ccc2ccccc12	-94*	u	-1	u
O=C(CSc1cccc2cccnc12)N1CCCC1	-93*	u	-91*	u
Cc1ccc2cc(F)ccc2n1	-19	x	-11	x
CC(=O)c1ccc(N=Nc2ccc(N(C)C)cc2)cc1	u	-3%	-13	u
COc1ccc(CNC(=O)C/C(C)=N/NC(=O)C23CC4CC(CC(C4)C2)C3)cc1	0	-1%	x	11%
COc1ccc(NC(=O)/C(C#N)=C/c2ccc(Br)o2)cc1	-9	32µM*	3	-3%
CC(C)CCC(C(=O)O)C(C)CC(=O)NNC(=O)c1ccco1 (stereo not drawn)	5	28µM*!	7	-14%
c1ccc(-c2cnnc(-c3ccccn3)n2)cc1	-88*	x	-76*	x
CC1=CC(=Nc2c(C)n(C)n(-c3ccccc3)c2=O)C=C(C)C1=O	17	-13%	41	-39%
Oc1cc(NCCc2cccnc2)cc2cccnc12	x	28µM*	x	x
NC(c1csc(Nc2cc(Oc3ccccc3)ncn2)n1)c1ccccc1Cl (stereo not drawn)	-26	x	u	x
COc1ccc(N2CCC(CNC(=S)Nc3cc(C)ccc3C)C2)cc1 (stereo not drawn)	-69*	x	x	-11%
C=CCNC(=O)c1cc([N+](=O)[O-])cc2c(=O)[nH]c(Nc3ccc(Cl)c(Cl)c3)nc12	x	x	x	-12%
CCCCN(C(=O)CNC(=O)c1ccco1)C(C(=O)NC1CCCCC1)c1cccnc1 (stereo not drawn)	-4	x	4	x
SMILES	Six1-Eya2 blk	L3MBTL1 inh	CtBP-E1A inh	KDM4E inh
CN(C(=O)COC(=O)CNC(=O)c1sc2ccccc2c1Cl)C1CCS(=O)(=O)C1 (stereo not drawn)	-12	-3%	1	x
CCCCCCCCCC(=O)O[C@H](CC(=O)O)C[N+](C)(C)C	x	x	x	-4%
COC(=O)[C@@H](NC(=O)O[C@@H]1C(=O)c2cc(Br)ccc2O[C@H]1c1ccc2c(c1)OCO2)C(C)C	x	x	x	-1%
CN(C)CCNc1cccc2sc3ccc(O)cc3c(=O)c12	u	x	-67*	x
Cc1cc2nc3c(=O)n(CCc4ccccc4)c(=O)[nH]c3nc2cc1N	-29	x	-8	32µM*
COc1ccc(-c2nnc3c4ccccc4c(C)nn23)cc1S(=O)(=O)N1CCN(CCO)CC1	-71*	-3%	-82*	u
NC(=S)N/N=C/c1cccc(O)c1O	-80*	28µM*	-93*	35µM*
CC12CCC(C(=O)N(CSC(=S)N/N=C\c3ccccc3O)C1=O)C2(C)C (stereo not drawn)	-89*	5.6µM*	-94*	2%

Screening results from PubChem.
